Results published in publication PMC11006913.
Numbering of substitutions follows the chain as printed.

Assays:
Test in all cases: PBM; 200 nM protein, PBS
Conditions in all cases: dsDNA, one strand shown
SHOX [1] = molecular target: SHOX (Homo sapiens, UniProt O15266 103-189)
HOXB9 [2] = molecular target: HOXB9 (Homo sapiens, UniProt P17482 171-250, T197M)
HOXC10 [3] = molecular target: HOXC10 (Homo sapiens, UniProt Q9NYD6 254-340)
HOXB9 [4] = molecular target: HOXB9 (Homo sapiens, UniProt P17482 171-250)
Sequence of HOXB9 (Homo sapiens, UniProt P17482 171-250) (P17482 171-250): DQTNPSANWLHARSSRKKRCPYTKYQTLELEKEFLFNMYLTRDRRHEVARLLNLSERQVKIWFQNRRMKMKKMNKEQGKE

SHOX [5] = molecular target: SHOX (Homo sapiens, UniProt O15266 103-189, R173C)
Sequence of SHOX (Homo sapiens, UniProt O15266 103-189, R173C) (O15266 103-189 R173C): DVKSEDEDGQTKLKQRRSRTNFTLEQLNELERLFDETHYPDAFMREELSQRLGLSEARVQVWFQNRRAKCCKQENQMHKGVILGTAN

HOXC10 [6] = molecular target: HOXC10 (Homo sapiens, UniProt Q9NYD6 254-340, K271E)
Sequence of HOXC10 (Homo sapiens, UniProt Q9NYD6 254-340, K271E) (Q9NYD6 254-340 K271E): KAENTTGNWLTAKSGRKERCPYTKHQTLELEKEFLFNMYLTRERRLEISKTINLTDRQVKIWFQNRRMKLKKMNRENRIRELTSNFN

HOXB9 [7] = molecular target: HOXB9 (Homo sapiens, UniProt P17482 171-250, R186Q)
Sequence of HOXB9 (Homo sapiens, UniProt P17482 171-250, R186Q) (P17482 171-250 R186Q): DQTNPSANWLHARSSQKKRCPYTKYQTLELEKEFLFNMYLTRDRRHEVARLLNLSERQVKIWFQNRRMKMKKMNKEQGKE

SIX6 [8] = molecular target: T1, SIX6 (Homo sapiens, UniProt O95475 114-200, L167I)
T1 sequence: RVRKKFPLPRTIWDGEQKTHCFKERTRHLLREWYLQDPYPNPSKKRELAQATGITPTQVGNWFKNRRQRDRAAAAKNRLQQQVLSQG

SIX6 [9] = molecular target: T2, SIX6 (Homo sapiens, UniProt O95475 114-200, L143V)
T2 sequence: T1 sequence with L30V, I54L

SIX6 [10] = molecular target: T3, SIX6 (Homo sapiens, UniProt O95475 114-200, H141N)
T3 sequence: T1 sequence with H28N, I54L

SIX6 [11] = molecular target: T4, SIX6 (Homo sapiens, UniProt O95475 114-200, T165P)
T4 sequence: T1 sequence with T52P, I54L

SIX6 [12] = molecular target: T5, SIX6 (Homo sapiens, UniProt O95475 114-200, L167M)
T5 sequence: T1 sequence with I54M

SIX6 [13] = molecular target: T6, SIX6 (Homo sapiens, UniProt O95475 114-200, L143M)
T6 sequence: T1 sequence with L30M, I54L

SIX6 [14] = molecular target: T7, SIX6 (Homo sapiens, UniProt O95475 114-200, L143I)
T7 sequence: T1 sequence with L30I, I54L

SIX6 [15] = molecular target: T8, SIX6 (Homo sapiens, UniProt O95475 114-200, T165G)
T8 sequence: T1 sequence with T52G, I54L

SIX6 [16] = molecular target: T9, SIX6 (Homo sapiens, UniProt O95475 114-200, T139Q)
T9 sequence: T1 sequence with T26Q, I54L

SIX6 [17] = molecular target: T10, SIX6 (Homo sapiens, UniProt O95475 114-200, T165A)
T10 sequence: T1 sequence with T52A, I54L

SIX6 [18] = molecular target: T11, SIX6 (Homo sapiens, UniProt O95475 114-200, L167V)
T11 sequence: T1 sequence with I54V

SIX6 [19] = molecular target: T12, SIX6 (Homo sapiens, UniProt O95475 114-200)
T12 sequence: T1 sequence with I54L

SIX6 [20] = molecular target: T13, SIX6 (Homo sapiens, UniProt O95475 114-200, T165I)
T13 sequence: T1 sequence with T52I, I54L

NKX2-4 [21] = molecular target: T14, NKX2-4 (Homo sapiens, UniProt Q9H2Z4 175-261, P217L)
T14 sequence: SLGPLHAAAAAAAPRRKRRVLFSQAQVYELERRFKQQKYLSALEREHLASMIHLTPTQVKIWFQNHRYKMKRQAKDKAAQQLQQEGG

VENTX [22] = molecular target: T15, VENTX (Homo sapiens, UniProt O95231 78-163, R121Q)
T15 sequence: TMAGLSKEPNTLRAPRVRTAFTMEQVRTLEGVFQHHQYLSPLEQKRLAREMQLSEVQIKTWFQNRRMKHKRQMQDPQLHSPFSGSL

VENTX [23] = molecular target: T16, VENTX (Homo sapiens, UniProt O95231 78-163)
T16 sequence: T15 sequence with Q44R

NKX2-4 [24] = molecular target: T17, NKX2-4 (Homo sapiens, UniProt Q9H2Z4 175-261, T231S)
T17 sequence: T14 sequence with L43P, T57S

VENTX [25] = molecular target: T18, VENTX (Homo sapiens, UniProt O95231 78-163, Y115F)
T18 sequence: T15 sequence with Y38F, Q44R

NKX2-4 [26] = molecular target: T19, NKX2-4 (Homo sapiens, UniProt Q9H2Z4 175-261)
T19 sequence: T14 sequence with L43P

ALX1 [27] = molecular target: ALX1 (Homo sapiens, UniProt Q15699 118-204, L144V)
Sequence of ALX1 (Homo sapiens, UniProt Q15699 118-204, L144V) (Q15699 118-204 L144V): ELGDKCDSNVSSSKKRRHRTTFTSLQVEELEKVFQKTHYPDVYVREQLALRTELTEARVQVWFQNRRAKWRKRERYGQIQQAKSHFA

ALX3 [28] = molecular target: ALX3 (Homo sapiens, UniProt O95076 139-225, N203Q)
Sequence of ALX3 (Homo sapiens, UniProt O95076 139-225, N203Q) (O95076 139-225 N203Q): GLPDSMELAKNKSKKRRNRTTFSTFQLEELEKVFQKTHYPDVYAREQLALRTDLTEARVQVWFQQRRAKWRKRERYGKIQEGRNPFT

ALX1 [29] = molecular target: ALX1 (Homo sapiens, UniProt Q15699 118-204, L144R)
Sequence of ALX1 (Homo sapiens, UniProt Q15699 118-204, L144R) (Q15699 118-204 L144R): as the sequence (Q15699 118-204 L144V) above, with V27R counted along it

ALX3 [30] = molecular target: ALX3 (Homo sapiens, UniProt O95076 139-225)
Sequence of ALX3 (Homo sapiens, UniProt O95076 139-225) (O95076 139-225): as the sequence (O95076 139-225 N203Q) above, with Q65N counted along it

NKX2-4 [31] = molecular target: T20, NKX2-4 (Homo sapiens, UniProt Q9H2Z4 175-261, R246Q)
T20 sequence: T14 sequence with L43P, R72Q

ALX3 [32] = molecular target: ALX3 (Homo sapiens, UniProt O95076 139-225, L168Q)
Sequence of ALX3 (Homo sapiens, UniProt O95076 139-225, L168Q) (O95076 139-225 L168Q): as the sequence (O95076 139-225 N203Q) above, with L30Q, Q65N counted along it

ALX3 [33] = molecular target: ALX3 (Homo sapiens, UniProt O95076 139-225, L168V)
Sequence of ALX3 (Homo sapiens, UniProt O95076 139-225, L168V) (O95076 139-225 L168V): as the sequence (O95076 139-225 N203Q) above, with L30V, Q65N counted along it

ALX1 [34] = molecular target: ALX1 (Homo sapiens, UniProt Q15699 118-204)
Sequence of ALX1 (Homo sapiens, UniProt Q15699 118-204) (Q15699 118-204): as the sequence (Q15699 118-204 L144V) above, with V27L counted along it

ALX3 [35] = molecular target: ALX3 (Homo sapiens, UniProt O95076 139-225, N203S)
Sequence of ALX3 (Homo sapiens, UniProt O95076 139-225, N203S) (O95076 139-225 N203S): as the sequence (O95076 139-225 N203Q) above, with Q65S counted along it

Sequence of SHOX (Homo sapiens, UniProt O15266 103-189) (O15266 103-189): as the sequence (O15266 103-189 R173C) above, with C71R counted along it
Sequence of HOXB9 (Homo sapiens, UniProt P17482 171-250, T197M) (P17482 171-250 T197M): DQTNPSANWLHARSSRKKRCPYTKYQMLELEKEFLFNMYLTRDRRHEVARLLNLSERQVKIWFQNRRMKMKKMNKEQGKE
Sequence of HOXC10 (Homo sapiens, UniProt Q9NYD6 254-340) (Q9NYD6 254-340): as the sequence (Q9NYD6 254-340 K271E) above, with E18K counted along it

CGCTGACC
binding signal (SHOX [1]): 7.27 upbm affinity estimate (log intensity, higher = more binding, comparable within an allelic series)
binding signal (HOXB9 [2]): 8.61 upbm affinity estimate (log intensity, higher = more binding, comparable within an allelic series)
binding signal (HOXC10 [3]): 10.1 upbm affinity estimate (log intensity, higher = more binding, comparable within an allelic series)
binding signal (HOXB9 [4]): 8.64 upbm affinity estimate (log intensity, higher = more binding, comparable within an allelic series)
binding signal (SHOX [5]): 7.24 upbm affinity estimate (log intensity, higher = more binding, comparable within an allelic series)
binding signal (HOXC10 [6]): 10.1 upbm affinity estimate (log intensity, higher = more binding, comparable within an allelic series)
binding signal (HOXB9 [7]): 8.66 upbm affinity estimate (log intensity, higher = more binding, comparable within an allelic series)

TTAGGAAA
binding signal (SHOX [1]): 8.58 upbm affinity estimate (log intensity, higher = more binding, comparable within an allelic series)

GGGCCGAA
binding signal (SHOX [1]): 7.23 upbm affinity estimate (log intensity, higher = more binding, comparable within an allelic series)
binding signal (SIX6 [8]): 8.79 upbm affinity estimate (log intensity, higher = more binding, comparable within an allelic series)
binding signal (SIX6 [9]): 8.79 upbm affinity estimate (log intensity, higher = more binding, comparable within an allelic series)
binding signal (SIX6 [10]): 8.73 upbm affinity estimate (log intensity, higher = more binding, comparable within an allelic series)
binding signal (SIX6 [11]): 8.89 upbm affinity estimate (log intensity, higher = more binding, comparable within an allelic series)
binding signal (SIX6 [12]): 8.8 upbm affinity estimate (log intensity, higher = more binding, comparable within an allelic series)
binding signal (SIX6 [13]): 8.64 upbm affinity estimate (log intensity, higher = more binding, comparable within an allelic series)
binding signal (SIX6 [14]): 8.74 upbm affinity estimate (log intensity, higher = more binding, comparable within an allelic series)
binding signal (SIX6 [15]): 8.79 upbm affinity estimate (log intensity, higher = more binding, comparable within an allelic series)
binding signal (SIX6 [16]): 8.8 upbm affinity estimate (log intensity, higher = more binding, comparable within an allelic series)
binding signal (SIX6 [17]): 8.73 upbm affinity estimate (log intensity, higher = more binding, comparable within an allelic series)
binding signal (SHOX [5]): 7.18 upbm affinity estimate (log intensity, higher = more binding, comparable within an allelic series)
binding signal (SIX6 [18]): 8.77 upbm affinity estimate (log intensity, higher = more binding, comparable within an allelic series)
binding signal (SIX6 [19]): 8.68 upbm affinity estimate (log intensity, higher = more binding, comparable within an allelic series)
binding signal (SIX6 [20]): 8.82 upbm affinity estimate (log intensity, higher = more binding, comparable within an allelic series)

TAAATGGA
binding signal (SHOX [1]): 8.78 upbm affinity estimate (log intensity, higher = more binding, comparable within an allelic series)

GCCGTAGC
binding signal (SHOX [1]): 6.96 upbm affinity estimate (log intensity, higher = more binding, comparable within an allelic series)
binding signal (NKX2-4 [21]): 9.17 upbm affinity estimate (log intensity, higher = more binding, comparable within an allelic series)
binding signal (VENTX [22]): 7.91 upbm affinity estimate (log intensity, higher = more binding, comparable within an allelic series)
binding signal (VENTX [23]): 7.82 upbm affinity estimate (log intensity, higher = more binding, comparable within an allelic series)
binding signal (NKX2-4 [24]): 9.15 upbm affinity estimate (log intensity, higher = more binding, comparable within an allelic series)
binding signal (VENTX [25]): 7.86 upbm affinity estimate (log intensity, higher = more binding, comparable within an allelic series)
binding signal (NKX2-4 [26]): 9.34 upbm affinity estimate (log intensity, higher = more binding, comparable within an allelic series)
binding signal (ALX1 [27]): 6.19 upbm affinity estimate (log intensity, higher = more binding, comparable within an allelic series)
binding signal (ALX3 [28]): 7.67 upbm affinity estimate (log intensity, higher = more binding, comparable within an allelic series)
binding signal (SHOX [5]): 7.22 upbm affinity estimate (log intensity, higher = more binding, comparable within an allelic series)
binding signal (ALX1 [29]): 6.26 upbm affinity estimate (log intensity, higher = more binding, comparable within an allelic series)
binding signal (ALX3 [30]): 7.55 upbm affinity estimate (log intensity, higher = more binding, comparable within an allelic series)
binding signal (NKX2-4 [31]): 9.33 upbm affinity estimate (log intensity, higher = more binding, comparable within an allelic series)
binding signal (ALX3 [32]): 7.74 upbm affinity estimate (log intensity, higher = more binding, comparable within an allelic series)
binding signal (ALX3 [33]): 7.76 upbm affinity estimate (log intensity, higher = more binding, comparable within an allelic series)
binding signal (ALX1 [34]): 6.18 upbm affinity estimate (log intensity, higher = more binding, comparable within an allelic series)
binding signal (ALX3 [35]): 7.68 upbm affinity estimate (log intensity, higher = more binding, comparable within an allelic series)
